Measured values published in PubChem BioAssay (NCATS).
Unmarked numbers belong to inactive results. How the calls were made is not given here.

tested on: HIV-1 nucleocapsid protein NCp7 (binding to TG oligonucleotide); assay: HIV Nucleocapsid (AID 346); conditions: HIV-1 NC / fluorescein-TGTGTGTG probe, fluorescence polarization;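 further: potency is for inhibitors that block NC binding and lower polarization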
In short: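 Inhibition of nucleocapsid binding to single-stranded 5'-TGTGTGTG probe (10 nM) was measured by fluorescence polarization after 1 hr at room temperature with 100 nM protein under high-salt, zinc-containing, reducing conditions.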
Potency means the concentration at half of the fitted maximal effect.

Q: With `COc1ccc(C(=O)N2CCC3(CCCN(C)C3)CC2)cc1` as the compound, how does the Potency read?
A: > 20 µM

Q: `Cc1noc(C)c1C(=O)N1CCC[C@@]2(CCN(C(=O)Nc3ccccc3)C2)C1` was tested. Which Potency did it give?
A: > 20 µM

Q: Which Potency does the source give for `CN(C)C(=O)c1ccc(-c2ccc3ncnc(NCc4cccs4)c3c2)cc1` here?
A: > 20 µM

Q: `COCCn1c(=O)cnc2cnc(Nc3cccc(OC)c3)nc21` was tested. Which Potency did it give?
A: > 20 µM

Q: `CN(C)c1nc(-c2ccoc2)nc2ccccc12` was tested. Which Potency did it give?
A: > 20 µM

Q: Which Potency does the source give for `CCNc1ncc2nc(-c3cccs3)c(=O)n(CCc3ccccc3)c2n1` here?
A: > 20 µM

Q: `N#CCCn1c(=O)c(-c2cccs2)nc2cnc(Oc3ccccc3)nc21` was tested. Which Potency did it give?
A: > 20 µM

Q: With `FC(F)(F)c1ccccc1-c1nccc(N2CCNCC2)n1` as the compound, how does the Potency read?
A: > 20 µM

Q: Which Potency does the source give for `COc1ccc(NC(=O)N2CC3(CCNCC3)C2)cc1` here?
A: > 20 µM

Q: With `CS(=O)(=O)N1CCC2(CCN(Cc3nccs3)CC2)CC1` as the compound, how does the Potency read?
A: > 20 µM

Q: How did the Potency turn out when `CS(=O)(=O)N1CCC2(CC1)CN(C(=O)Nc1ccccc1)C2` was run?
A: > 20 µM

Q: With `CN(C)c1ccc(-c2nc(Nc3ccncc3)c3ccccc3n2)cc1` as the compound, how does the Potency read?
A: > 20 µM

Q: With `CS(=O)(=O)Nc1cccc(-c2nc(NCc3ccccc3)c3ccccc3n2)c1` as the compound, how does the Potency read?
A: > 20 µM

Q: For `O=C(c1csnn1)N1CCC2(CCCN(c3ccccn3)C2)CC1`, which Potency is on record?
A: > 20 µM

Q: With `COc1cccc(Nc2ncc3nc(-c4cc(F)cc(F)c4)c(=O)n(CCC#N)c3n2)c1` as the compound, how does the Potency read?
A: > 20 µM

Q: `O=C(c1cccc(F)c1)N1CCC2(CCCN(c3ccc(-c4ccccc4)cc3)C2)CC1` was tested. Which Potency did it give?
A: > 20 µM

Q: How did the Potency turn out when `CN(Cc1ccco1)c1ccnc(-c2ccoc2)n1` was run?
A: > 20 µM

Q: With `COc1cccc(Cn2c(=O)c(C)nc3cnc(N4CCNCC4)nc32)c1` as the compound, how does the Potency read?
A: > 4 µM

Q: How did the Potency turn out when `O=S(=O)(c1ccccc1)N1CCC2(CCCN(Cc3ccccc3)C2)CC1` was run?
A: > 20 µM

Q: Which Potency does the source give for `c1ccc(CNc2ncncc2-c2ccoc2)cc1` here?
A: > 20 µM

Q: `Cc1noc(C)c1-c1ccc2ncnc(NCCN3CCOCC3)c2c1` was tested. Which Potency did it give?
A: > 20 µM

Q: `COc1ccc(-n2c(=O)c(CCc3ccccc3)nc3cnc(N(C)C)nc32)cc1` was tested. Which Potency did it give?
A: > 20 µM

Q: How did the Potency turn out when `COc1ccc(NC(=O)N2CC[C@@]3(CCCN(S(C)(=O)=O)C3)C2)cc1` was run?
A: > 20 µM

Q: How did the Potency turn out when `COCCn1c(=O)c(-c2ccc(Cl)cc2)nc2cnc(Oc3ccc(OC)cc3)nc21` was run?
A: > 20 µM

Q: With `Cn1cc(-c2nc3cnc(N4CCNCC4)nc3n(C3CC3)c2=O)c2ccccc21` as the compound, how does the Potency read?
A: > 20 µM

Q: How did the Potency turn out when `c1cncc(-c2cc(NCc3cccs3)ncn2)c1` was run?
A: > 20 µM

Q: With `Cc1cccc(CNc2ccnc(-c3cccnc3)n2)c1` as the compound, how does the Potency read?
A: > 20 µM

Q: How did the Potency turn out when `Cn1c(=O)c(-c2ccccc2)nc2cnc(N3CCOCC3)nc21` was run?
A: > 20 µM

Q: With `Cc1cnc(CNc2ncncc2-c2ccccc2C)cn1` as the compound, how does the Potency read?
A: > 20 µM

Q: Which Potency does the source give for `COc1ccccc1CN1CC2(CCN(S(=O)(=O)c3ccccc3)CC2)C1` here?
A: > 20 µM

Q: `COc1ccc(CNc2ccnc(-c3ccccc3OC)n2)c(OC)c1` was tested. Which Potency did it give?
A: > 20 µM

Q: Which Potency does the source give for `COc1cccc(-c2ccc3ncnc(N4CCN(C)CC4)c3c2)c1` here?
A: > 20 µM

Q: Which Potency does the source give for `COc1ccccc1CNc1ccnc(-c2cccc(C#N)c2)n1` here?
A: > 20 µM

Q: `Cc1cnc(CNc2ncnc3ccc(-c4ccoc4)cc23)cn1` was tested. Which Potency did it give?
A: > 20 µM

Q: How did the Potency turn out when `O=S(=O)(c1ccccc1)N1CCC2(CC1)CN(c1ccccn1)C2` was run?
A: > 20 µM

Q: Which Potency does the source give for `COc1ccc(-n2c(=O)c(C)nc3cnc(N4CCOCC4)nc32)cc1` here?
A: > 20 µM

Q: `Cc1noc(C)c1-c1cc(N(C)C)ncn1` was tested. Which Potency did it give?
A: > 20 µM

Q: `Cc1cccc(CNc2ccnc(-c3cccc(C#N)c3)n2)c1` was tested. Which Potency did it give?
A: > 20 µM

Q: `COc1ccc(-n2c(=O)cnc3cnc(Oc4cccc(Cl)c4)nc32)cc1` was tested. Which Potency did it give?
A: > 20 µM

Q: For `CC(=O)N1CCC2(CCCN(Cc3ccccc3)C2)CC1`, which Potency is on record?
A: > 20 µM
